# Results as given in PubChem BioAssay (NCATS).
# Inconclusive results are not listed. A number with no mark means an inactive call. Active and inactive are the calls of the source. Calls follow the shape of the dose curve; as a rule, active = well fitted cell-killing curve with a large enough effect; inconclusive = small, poorly fitted or top-dose-only effect, or effect the other way; inactive = no such curve, though single readings can be large or run the other way. Starred links: 1 amine or outer side, 2 acyl side, 3 side chain; linkers in the order of their positions; H or OH if unused. Positions of bridges follow the written chain, without caps; N, C: chain ends. Non-standard residues stand in square brackets, D forms with d. Residues, ends and D or L forms follow the SMILES beside them. Chains are numbered I, II in the order given. *: point of attachment. Actinocin(9to1) = Cc1c2oc3c(C)ccc(C(=O)[*:1])c3nc-2c(C(=O)[*:2])c(N)c1=O; NMeV = CN[CH](C(=O)O)C(C)C; Cbz = O=C(OCc1ccccc1)*; Sar = CNCC(=O)O
# Experiment: qHTS of pediatric cancer cell lines to identify multiple opportunities for drug repurposing: Confirmatory screen for Rh30 cells (AID 1347126); also: nearly all actives have a fitted effect of over 55% in size
# Details: Rh30 rhabdomyosarcoma cell viability; series mostly up to 45.9 µM; activity change, negative = cytotoxic: at the top concentration
# Text: Drug repurposing or repositioning has been offered as a strategy for drug development in oncology programs. This approach has special potential for childhood cancers and other rare or orphan diseases, where the expected return on new drug development has been a disincentive to pharmaceuticals.
# In this project we exploit the poly-pharmacology of drugs to discover new indications via phenotypic screening of a panel of 19 well-characterized cell lines derived from solid tumors seen in children and adolescents. The goal is to identify approved drugs with previously unrecognized anticancer properties that has the potential to reveal new mechanisms and biological processes involved in carcinogenesis or drug resistance. We employed a titration-based paradigm (quantitative high-throughput screening or qHTS), where all compounds were tested at multiple concentrations for their effect on cell viability. Concentration-response curves (CRCs) were derived directly from the primary screen, and both potency and efficacy values were used to identify compounds with robust bioactivity profiles. We screened the NIH Chemical Genomics Center (NCGC) Pharmaceutical Collection (NPC) and Mechanism Interrogation Plate (MIPE) small molecule collections of approved and investigational compounds against these cell lines; and measured metabolically active cells after 48 hours of compound treatment as a proxy for cell viability.
# Assay Submitter: Nathalia J. Martinez, National Center for Advancing Translational Sciences, National Institutes of Health, Rockville, MD, USA; email: natalia.martinez@nih.gov
# [1] Shen, M et al. Quantitative high-throughput phenotypic screening of pediatric cancer cell lines identifies multiple opportunities for drug repurposing. Oncotarget 2017 Dec 19;9(4):4758-4772. PMID 29435139.
# The cells were obtained from University of North Carolina (UNC), Pediatric Preclinical Testing Program (PPT), and Coriell Institute (CI).
# qHTS cell viability assay:
# Cells were assayed in growth media at a density of 500-1,000 cells/well. Five microliters of cells were dispensed into 1,536-well, white, solid-bottom, TC-treated plates (Greiner Bio One) using a multidrop dispenser and incubated at 37 degrees C, 5% CO2, under a humidified atmosphere for 5 hours. Twenty-three nanoliters of compounds and controls (neutral control DMSO or positive control bortezomib at final concentration of 2.3 µM) were subsequently transferred by Kalypsys pintool. For primary screens, the MIPE collection was tested at 11-point dilutions (final concentrations range from 0.78 nM to 46 µM) and the NPC collection at 8-point dilutions (final concentrations range from 0.59 nM to 46 µM). Compounds tested in follow-up screens were assayed at 11-point dilutions. Cells were incubated for 48 hours, followed by addition of 3 µL of CellTiter-Glo (Promega). After a 15 min incubation at room temperature, samples were analyzed for luminescence intensity using a ViewLux High-throughput CCD imager equipped with clear filters.
# % is scaled to controls: 0 for no effect and ±100 for the full control effect; potency is read from the fitted curve at half-maximal effect.
Compound,Potency,"activity change, negative = cytotoxic [%]"
CS(=O)(=O)N1CCc2c(-c3cnc(N)nc3)nc(N3CCOCC3)nc21,1.47 µM (active),–
COc1cccc2c1C(=O)c1c(O)c3c(c(O)c1C2=O)C[C@@](O)(C(C)=O)C[C@H]3O[C@H]1C[C@H](N)[C@H](O)[C@H](C)O1,–,-10.3
O=S(=O)(O)CCSSCCS(=O)(=O)O,–,0
CC(=O)[C@]1(O)Cc2c(O)c3c(c(O)c2[C@@H](O[C@H]2C[C@H](N)[C@@H](O)[C@H](C)O2)C1)C(=O)c1ccccc1C3=O,–,-23.6
CC(C)C[C@@H](C=O)NC(=O)[C@H](CC(C)C)NC(=O)[C@H](CC(C)C)NC(=O)OCc1ccccc1 (Cbz-Leu-Leu-Leu-aldehyde),3.29 µM (active),–
O=C(C=Cc1ccc(CN(CCO)CCc2c[nH]c3ccccc23)cc1)NO,0.414 µM (active),–
O=C(C=CC#Cc1cccc(NS(=O)(=O)c2ccccc2)c1)NO,5.22 µM (active),–
FC(F)c1nc2ccccc2n1-c1nc(N2CCOCC2)nc(N2CCOCC2)n1,1.65 µM (active),–
Nc1nc2c(c(=O)[nH]1)N(C=O)[C@H](CNc1ccc(C(=O)N[C@@H](CCC(=O)O)C(=O)O)cc1)CN2,–,4.37
CC(=O)NCC(=O)N1[C@H]2CC[C@H]1c1cc(Nc3ncc(C(F)(F)F)c(NC4CCC4)n3)ccc12,3.69 µM (active),–
CCN(CC)Cc1ccc2cc(COC(=O)Nc3ccc(C(=O)NO)cc3)ccc2c1,–,2.66
Nc1ncn([C@@H]2O[C@H](CO)[C@@H](O)[C@@H]2O)c(=O)n1,18.5 µM (active),–
C[C@H](NCc1ccc2c(c1)nc(NC(=O)c1ccc(-c3cn[nH]c3)s1)n2CCc1ccccc1)C(C)(C)C,4.14 µM (active),–
CC(=O)O[C@H]1C[C@@H]2CC[C@H]3[C@H]4C[C@H]([N+]5(C)CCCCC5)[C@@H](OC(C)=O)[C@@]4(C)CC[C@@H]3[C@@]2(C)C[C@H]1N1CCCCC1,8.27 µM (active),–
CC(=O)SCC(Cc1ccccc1)C(=O)NCC(=O)OCc1ccccc1 (stereo not given),–,-0.248
COc1ccc2c(c1OC)C(=O)OC2[C@H]1c2c(cc3c(c2OC)OCO3)CCN1C (stereo not given in full),–,-29.7
CNC(=O)c1ccc(Nc2cc(Nc3ccccc3S(=O)(=O)C(C)C)c3cc[nH]c3n2)nc1,4.14 µM (active),–
CC(C)NC[C@@H](C(=O)N1CCN(c2ncnc3c2[C@H](C)C[C@H]3O)CC1)c1ccc(Cl)cc1,8.27 µM (active),–
Oc1ccc(-c2ccc(-c3cc(Nc4cccc(CNC5CC5)c4)n[nH]3)cc2)c(O)c1,5.22 µM (active),–
C#CCC(Cc1cnc2nc(N)nc(N)c2n1)c1ccc(C(=O)N[C@@H](CCC(=O)O)C(=O)O)cc1 (stereo not given in full),–,-3.33

Compound,Potency,"activity change, negative = cytotoxic [%]"
CN(CC(=O)N(Cc1ccc(C2CCCCC2)cc1)c1ccc(C(=O)O)c(O)c1)S(=O)(=O)c1c(F)c(F)c(F)c(F)c1F,–,4.31
COc1ccc(C=Cc2cc(OC)c(OC)c(OC)c2)cc1NC(=O)[C@H](N)CO,0.928 µM (active),–
Cc1cnc(Nc2ccc(CN3CCOCC3)cc2)nc1Nc1cccc(S(=O)(=O)NC(C)(C)C)c1,–,-24.1
O=C(O)c1ccc(Nc2ncc3c(n2)-c2ccc(Cl)cc2C(c2c(F)cccc2F)=NC3)cc1,–,-68.7
CC(C)C[C@H](NC(=O)[C@@H](NC(=O)c1cccc(-c2ccccc2)n1)[C@@H](C)O)B(O)O,3.29 µM (active),–
CC(C)(O)Cn1c(NC(=O)c2ccc(-c3cn[nH]c3)s2)nc2cc(CN3CCOCC3)ccc21,0.657 µM (active),–
O=C1NC(=O)C(=Cc2ccc3nccc(-c4ccncc4)c3c2)S1,6.57 µM (active),–
C=C1C(=CC=C2CCC[C@]3(C)[C@@H]([C@H](C)CCCC(C)(C)O)CC[C@@H]23)C[C@@H](O)C[C@@H]1O,–,0.631
CC(C)C[C@H](NC(=O)CNC(=O)c1cc(Cl)ccc1Cl)B1OC(=O)CC(CC(=O)O)(C(=O)O)O1 (stereo not given in full),2.33 µM (active),–
CNC(=O)Nc1ccc(-c2nc(N3CC4CCC(C3)O4)c3cnn(C4CCC5(CC4)OCCO5)c3n2)cc1,0.329 µM (active),–
CCC(C(=O)O)C1CCC(C)C(C(C)C(O)C(C)C(=O)C(CC)C2OC3(C=CC(O)[C@@]4(CC[C@](C)(C5CC[C@@](O)(CC)C(C)O5)O4)O3)C(C)CC2C)O1 (stereo not given in full),18.5 µM (active),–
CN(C)c1ccc(C(=O)NCCCCCCC(=O)NO)cc1,3.29 µM (active),–
NS(=O)(=O)OC[C@@H]1C[C@@H](n2ccc3c(N[C@H]4CCc5ccccc54)ncnc32)C[C@H]1O,–,0
COc1ccc(C(C)=O)c(O)c1,–,0.362
CC(C)N1[N]C(=C2C=c3cc(O)ccc3=N2)c2c(N)ncnc21,1.65 µM (active),–
COc1cccc2c1C(=O)c1c(O)c3c(c(O)c1C2=O)C[C@@](O)(C(=O)CO)C[C@H]3O[C@H]1C[C@H](N)[C@H](O)[C@H](C)O1,1.17 µM (active),–
CC(C=CC(=O)NO)=C[C@@H](C)C(=O)c1ccc(N(C)C)cc1,–,4.49
COc1cc([C@@H]2c3cc4c(cc3[C@@H](O[C@@H]3O[C@@H]5CO[C@@H](c6cccs6)O[C@@H]5[C@H](O)[C@@H]3O)[C@H]3COC(=O)[C@H]23)OCO4)cc(OC)c1O,1.31 µM (active),–
C[C@@]12C(=O)OC(=O)[C@@]1(C)C1CCC2O1,3.29 µM (active),–
"Cc1c2oc3c(C)ccc(C(=O)NC4C(=O)NC(C(C)C)C(=O)N5CCCC5C(=O)N(C)CC(=O)N(C)C(C(C)C)C(=O)OC4C)c3nc-2c(C(=O)NC2C(=O)NC(C(C)C)C(=O)N3CCCC3C(=O)N(C)CC(=O)N(C)C(C(C)C)C(=O)OC2C)c(N)c1=O (stereo not given) (I: TVP[Sar][NMeV] / II: TVP[Sar][NMeV]; ester I:1-I:C, II:1-II:C; linker I:N-II:N via Actinocin(9to1); configuration not given here)",–,13.5
